The assay addresses RUNX1 (Homo sapiens, UniProt Q01196 1-453). The experiment in a line: custom PBM; custom protein-binding microarray; buffer, salt, pH and temperature not stated; high values mean tight binding. Particulars: dsDNA, one strand shown.
RUNX1, sequence (Q01196 whole entry): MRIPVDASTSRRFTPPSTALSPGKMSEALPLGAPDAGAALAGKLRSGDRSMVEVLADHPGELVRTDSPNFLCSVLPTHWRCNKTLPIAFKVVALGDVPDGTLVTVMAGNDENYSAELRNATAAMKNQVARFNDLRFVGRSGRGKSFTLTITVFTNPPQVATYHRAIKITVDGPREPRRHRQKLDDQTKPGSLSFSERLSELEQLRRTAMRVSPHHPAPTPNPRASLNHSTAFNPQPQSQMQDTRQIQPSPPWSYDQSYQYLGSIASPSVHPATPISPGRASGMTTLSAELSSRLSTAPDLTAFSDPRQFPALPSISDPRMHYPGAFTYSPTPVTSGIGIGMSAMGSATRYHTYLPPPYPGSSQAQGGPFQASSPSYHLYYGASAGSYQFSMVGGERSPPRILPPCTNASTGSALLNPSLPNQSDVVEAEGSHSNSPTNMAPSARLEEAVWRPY
For the sequence “CGCGCACTCTGTGTTTGCGCACATACGCACACATACACATACACACATACACATACGCAC”, the binding signal was 11 log fluorescence intensity.
With “GCATACGGTTGACGTCAGCCACATACGCACACATACACATACACACATACACATACGCAC”, the binding signal was 11 log fluorescence intensity.
The value for “GCGCACATTGCCCGTAAATCATACACGCACACATACACATACACACATACACATACGCAC” was 10.9 log fluorescence intensity.
The value for “CGCGCACTATGTGGTTGCGCACATACGCACACATACACATACACACATACACATACGCAC” was 11.3 log fluorescence intensity; that for “CGCGCACTCTGTGGGTGCGCACATACGCACACATACACATACACACATACACATACGCAC” was 10.9 log fluorescence intensity.
On to “GCATACGGCAGACGTCAGCCACATACGCACACATACACATACACACATACACATACGCAC”, for which the binding signal is 11 log fluorescence intensity.
The same measure for “GCATACGGCTGACGTCCGCCACATACGCACACATACACATACACACATACACATACGCAC”: 10.9 log fluorescence intensity.
As for “GCGCACATTTCCCGTAACTCATACACGCACACATACACATACACACATACACATACGCAC”, the binding signal was 11 log fluorescence intensity.
For the sequence “CGCGCACTCAGTGGTTGCGCACATACGCACACATACACATACACACATACACATACGCAC”, the binding signal is 11 log fluorescence intensity.
The same measure for “GCGCACATTTCCCGTTAATCATACACGCACACATACACATACACACATACACATACGCAC”: 11 log fluorescence intensity.
With “GCATACGGCTGGCGTCAGCCACATACGCACACATACACATACACACATACACATACGCAC”, the binding signal was 11 log fluorescence intensity.
“GCATACTGCTGACGTCAGCCACATACGCACACATACACATACACACATACACATACGCAC”: the binding signal was 10.9 log fluorescence intensity.
As for “GCGCACATTTCCTGTAAATCATACACGCACACATACACATACACACATACACATACGCAC”, the binding signal was 10.9 log fluorescence intensity.
In the case of “CGCGCACTCGGTGGTTGCGCACATACGCACACATACACATACACACATACACATACGCAC”, the binding signal was 11 log fluorescence intensity.
The value for “GCGCACATTTCTCGTAAATCATACACGCACACATACACATACACACATACACATACGCAC” was 10.9 log fluorescence intensity; that for “GCGCACATTTCCCTTAAATCATACACGCACACATACACATACACACATACACATACGCAC” was 11 log fluorescence intensity; that for “CGCGCACTCTGTGGTTGGGCACATACGCACACATACACATACACACATACACATACGCAC” was 11.6 log fluorescence intensity.
The value for “GCGCACATTTCCCATAAATCATACACGCACACATACACATACACACATACACATACGCAC” was 11 log fluorescence intensity.

The values are drawn from paper PMC6602471.
